# Hits are enriched below; roughly 10% of the tested compounds scored in any of these assays.
# HPGD block – inhibitors of human 15-hydroxyprostaglandin dehydrogenase (HPGD); purified HPGD, NADH fluorescence kinetic, PGE2 substrate; P15428; Potency, µM, for inactives: at the top dose activity change, negative = inhibition, actives largely listed as inhibitors; 150,000 tested, 4.3% active; AID 894; further: potency means the concentration at half of the fitted maximal effect
# Target sequence (P15428 whole entry, looked up): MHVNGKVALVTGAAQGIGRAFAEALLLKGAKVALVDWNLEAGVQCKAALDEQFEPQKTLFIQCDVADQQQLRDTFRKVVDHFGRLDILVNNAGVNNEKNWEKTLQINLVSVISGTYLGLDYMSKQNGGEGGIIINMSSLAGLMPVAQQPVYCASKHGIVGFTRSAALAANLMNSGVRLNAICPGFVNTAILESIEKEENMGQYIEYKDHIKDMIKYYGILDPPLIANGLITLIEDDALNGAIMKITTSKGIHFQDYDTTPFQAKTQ
#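 NADH formation kinetics: reaction with 30 uM PGE2 and 1 mM NAD+ (final), 20 nM enzyme, Tris-HCl pH 8 with Tween 20, after 15 min compound preincubation at room temperature. Fluorescence change, last versus first of five reads.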
# Lamin A splicing – LMNA splicing modulation; HeLa LMNA splicing GFP/RFP minigene ratio, 48 h; Potency, µM (highest dose often 46.1 µM), inactives show at the top dose ratio change, negative = inhibition, actives largely listed as inhibitors; 200,000 tested, 0.01% active; active means well fitted inhibition curve with a large enough effect in the signal ratio, with a control signal flat, not every such curve was filed as active; inconclusive means small, poorly fitted or top-dose-only effect, or effect the other way, or a change in a side signal; the % refers to the signal ratio; further: potency means the concentration at half of the fitted maximal effect
#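 S3 HeLa stable clones carrying a lamin A-EGFP splicing minigene plus DsRed2 were seeded at 600 cells/well in Opti-MEM with 2% FBS, pin-dosed and incubated 48 h at 37°C. Acumen cytometry (488 nm) gave the GFP/RFP total-intensity ratio.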
# PNC inhibitor – inhibitors of perinucleolar compartment assembly | PC3M PTB-GFP, PNC prevalence imaging, 16 h; stronger effect = lower value | activity change (PNC), negative = inhibition, % at 10 µM | 140,000 tested, 3.1% active | AID 2417;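 active means readout at or below -70, meaning at least 70% loss of cells showing the perinucleolar compartment, a nuclear body marking cancer cells; inconclusive means readout between -30 and a set limit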;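 further: plate controls were DMSO wells for no effect and camptothecin positive control wells for full effect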
#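 PC3M cells stably expressing PTB-GFP, 750–1000 cells/well, treated 16 h at 37 °C with compound (23 nl of library stock), in duplicate. After paraformaldehyde fixation and Hoechst stain, imaged at 20x; PNC prevalence scored by image analysis.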
# ALDH1A1 block – inhibitors of human aldehyde dehydrogenase 1A1 | P00352 | Purified ALDH1A1, NADH fluorescence, propionaldehyde substrate | Potency, µM (titrated, usually from 75.3 µM), for inactives: at the top dose activity, negative = inhibition, most hits filed as inhibitors | 220,000 tested, 7.3% active;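 further: potency means the concentration at half of the fitted maximal effect; plate controls were no enzyme wells and a reference inhibitor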
# Target sequence (P00352 whole entry, looked up): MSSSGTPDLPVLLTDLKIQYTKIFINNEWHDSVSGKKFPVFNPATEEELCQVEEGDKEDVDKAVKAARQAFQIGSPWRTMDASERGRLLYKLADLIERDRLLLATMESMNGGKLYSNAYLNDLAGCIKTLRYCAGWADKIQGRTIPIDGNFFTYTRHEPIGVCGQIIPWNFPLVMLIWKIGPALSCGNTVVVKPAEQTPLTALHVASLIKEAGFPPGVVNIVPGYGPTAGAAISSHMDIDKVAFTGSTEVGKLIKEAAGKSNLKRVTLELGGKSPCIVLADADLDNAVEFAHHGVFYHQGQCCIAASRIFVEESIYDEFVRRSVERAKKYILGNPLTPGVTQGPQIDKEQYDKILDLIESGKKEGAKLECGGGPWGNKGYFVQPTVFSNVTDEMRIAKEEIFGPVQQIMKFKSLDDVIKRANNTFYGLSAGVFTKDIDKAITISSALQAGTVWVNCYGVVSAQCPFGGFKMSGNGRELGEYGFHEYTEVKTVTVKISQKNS
# Luc counter – Kinase-Glo luciferase inhibition (counter-screen); Q27757; Kinase-Glo luciferase, ATP luminescence, 8 min; Potency, µM (titrated, usually from 38.3 µM), inactives show at the top dose activity change, negative = inhibition, usual class: inhibitors; 200,000 tested, 0.28% active; AID 1379; active means well fitted inhibition curve with a large enough effect; inconclusive means small, poorly fitted or top-dose-only effect; further: potency means the concentration at half of the fitted maximal effect; nearly all actives have a fitted effect of over 60% in size
#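 Substrate mix (final 50 mM imidazole pH 7.2, 50 mM KCl, 7 mM MgCl2, 10 uM ATP, 0.01% Tween 20, 0.05% BSA) plus pin-tool compound, then Kinase-Glo detection mix; 8 min ambient, luminescence read.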
# Starred values were filed as active, the others as inactive; ? = inconclusive; nt = not tested or not shown; [ ] = another dose, or the depositor's remark. Unless noted, the call rests on the fitted dose curve; in most records, active means well fitted inhibition curve with a large enough effect (not every such curve was filed as active); inconclusive means small, poorly fitted or top-dose-only effect, or another doubt; inactive means no such curve, though single readings can be large or run the other way. Unless noted, on the % scale 0 is the no-effect control and ±100 the full control effect.
SMILES,HPGD block,Lamin A splicing,PNC inhibitor,ALDH1A1 block,Luc counter
COc1ccc(C(=O)CCC(C)(C)[N+](=O)[O-])cc1OC,nt,5.2%[46 µM],nt,8.91µM*,1.9%
CCn1c(CNC(=O)COc2ccc(C(C)C)cc2)nnc1SCC(=O)Nc1ccc(F)cc1,-11.9%,-3.9%,12.4,28.2µM*,-0.5%
O=C1CCCC=C1[C@H](O)CCCCBr,nt,nt,nt,-4.4%[13.5 µM],nt
Cc1occc1C(=O)N1CCN(C(=O)C2CCCO2)CC1 (stereo not given),-8.5%,2.7%,-7.9,2.5%,1.0%
O=C(Cn1nnc(-c2ccccc2F)n1)Nc1ccc(S(=O)(=O)NC2CCCC2)cc1,7.08µM*,12.0%,27.4,0.3%,1.0%
CCOC(=O)c1sc2nc3c(cc2c1N)COC(C)(C)C3,-19.4%,-13.6%,-20.2,?,-0.6%
CO[C@H]1C[C@@H](O[C@@H]2[C@H](C)[C@H](O[C@@H]3O[C@@H](C)C[C@@H](N(C)C)[C@@H]3O)[C@H](C)C[C@]3(CO3)C(=O)[C@H](C)[C@H](O)[C@H](C)[C@H](C)OC(=O)[C@@H]2C)O[C@@H](C)[C@H]1O,2.3%,?,nt,-2.5%[20.9 µM],-2.0%[17.1 µM]
Cc1ccc2c(C(=O)CN3CCN(C4CCCCC4)CC3)c(C)[nH]c2c1,-14.7%,-3.3%,?,12.6µM*,-1.8%
O=C(OCC(=O)c1cccs1)c1ccc(NC(=O)c2ccco2)cc1,-29.7%,8.4%,24.6,17.8µM*,-6.5%
BrC(c1cccc2ccccc12)c1cccc2ccccc12,-29.8%,nt,nt,?,-2.2%[7.66 µM]
CC(=O)SC[C@@H](Cc1ccccc1)C(=O)NCC(=O)OCc1ccccc1,-2.4%,-14.4%,nt,-12.7%[20.9 µM],-2.6%[17.1 µM]
COc1ccc(CN2C(=O)NC(C)(c3ccc(C)cc3)C2=O)cc1F (stereo not given),nt,-16.4%[46 µM],nt,0.355µM*,-0.3%
CCOC(=O)c1c(NC(C)=O)sc2c1CCCNC2=O,nt,-1.4%,-16.9,12.6µM*,nt
N#CC(C#N)=CNCCN1CCN(C=C(C#N)C#N)CC1,-11.6%,nt,nt,8.0%[13.5 µM],-4.1%[7.66 µM]
COc1cc2c(cc1NC(=O)c1cccnc1)CCCC2,-1.5%,6.4%,-0.3,28.2µM*,-2.4%
CCOc1ccc(NC(=S)Nc2cccnc2)cc1,nt,5.8%[9.22 µM],nt,?,-5.4%
O=C(NC(=S)Nn1cnnc1)c1ccccc1Cl,nt,nt,nt,10µM*,-2.7%
CC(C)CN1C(=O)CC(Sc2ccccc2C(=O)O)C1=O (stereo not given),-4.4%,-1.0%,?,17.8µM*,-4.7%
CCOc1ccc(NCc2nnc(SCc3ccccc3Cl)n2-c2ccccc2)cc1,-14.8%,-5.3%,-17.1,12.6µM*,0.6%
COc1ccc(C(=O)NCC(=O)Nc2cccc(S(=O)(=O)NCc3ccco3)c2)cc1OC,nt,8.7%[46 µM],nt,20µM*,2.2%
O=C(NCc1ccccc1Cl)C(=O)NCC(c1cccs1)S(=O)(=O)c1cccs1 (stereo not given),nt,-0.1%[46 µM],nt,nt,nt
CCn1c(=O)c(C(=O)NC(C)C)c(O)c2ccccc21,-17.4%,-22.3%,-9.9,12.6µM*,-2.1%
COC(=O)c1ccc(CN2CCN(Cc3ccc(C(=O)OC)o3)CC2)o1,-8.7%,13.1%,40.0,22.4µM*,-2.1%
CCN1C(=O)C(CC(=O)Nc2ccc(OC)cc2)N(CCc2ccc(OC)cc2)C1=S (stereo not given),nt,-18.0%[9.22 µM],nt,2.24µM*,-0.8%
COc1ccc(CCNC(=O)Cn2nc(-c3ccc(Cl)cc3)ccc2=O)cc1OC,nt,-7.9%[46 µM],nt,nt,nt
SMILES,HPGD block,Lamin A splicing,PNC inhibitor,ALDH1A1 block,Luc counter
CO[C@H]1COC(=O)CCC[C@H](C)[C@H](OC)COC(=O)C/C=C\[C@@H]1C,nt,nt,nt,6.4%[13.5 µM],nt
CNc1ncncc1-c1ccccc1C(F)(F)F,nt,-5.8%,nt,15.8%,nt
O=C(NCc1ccccc1Cl)c1cnc2n(c1=O)CCS2,-24.7%,1.2%,6.1,14.1µM*,2.8%
C[C@]12C[C@H](O)CC(CO)(CO)C1[C@H](O)C[C@@]13CC4[C@@H](CC12)[C@@]4(C)C3 (stereo not given in full),0.7%,nt,nt,-11.2%,1.7%
O=C(CSc1nnc2scc(-c3ccc(Cl)cc3)n12)NCc1ccc2c(c1)OCO2,-6.7%,-7.7%,-85.5*,-6.7%,-0.4%
COc1ccc(/C=N/NC(=O)CCn2cnc(-c3ccccc3)c2-c2ccccc2)cc1OC,-6.7%,?,?,28.2µM*,-3.7%
CC(=O)Nc1ccc(NC(=O)COC(=O)Cc2c[nH]c3ccccc23)cc1,-6.7%,-3.5%,49.4,14.1µM*,-2.5%
CC1=NN(c2nc3ccccc3[nH]2)C(=O)/C1=C/N(C)C,nt,?,nt,-7.5%,1.58µM*
O=C(NNc1ccccc1[N+](=O)[O-])NC1CCCCC1,nt,-15.7%[9.22 µM],nt,25.1µM*,-1.0%
O=C(Cc1ccccc1)Nc1cccc(N2CCCC2)c1,?,-13.1%,?,14.1µM*,5.3%
O=C(Nc1cccc(F)c1)N1CCCC2(CCN(C(=O)c3csnn3)CC2)C1,-0.9%,nt,nt,5.3%,-2.8%
CCN(CC)c1ccc(NC(=O)COC(=O)c2cccs2)cc1,-10.6%,6.6%,-27.1,-10.1%,-9.1%
Cc1ccc2nc(N3CCN(C=O)CC3)nc(-c3ccccc3)c2c1,-25.1%,-8.4%,-100.0*,?,0.4%
O=c1c2cnn(-c3ccccc3)c2ncn1Cc1cccc(Cl)c1,-7.9%,-1.9%,-107.8*,0.7%,-1.3%
Cc1cc(C(=S)N2CCOCC2)c(C)n1-c1ccc(F)cc1,nt,nt,nt,2.82µM*,-2.0%
O=C1CCC=C1C(O)CCc1ccccc1 (stereo not given),-8.7%,nt,nt,-7.4%,-0.1%
CCOc1ccc(OCC)c(NS(=O)(=O)c2ccc3c(c2)CCN3C(=O)C2CCC2)c1,-3.6%,-4.3%,-85.2*,6.9%,-0.4%
CSc1nncc(/C(C)=N\Nc2ccccc2)n1,-19.5%,10.6%,-26.0,?,4.1%
CCCOc1ccc(N2C(=O)CC(NCCc3ccc(S(N)(=O)=O)cc3)C2=O)cc1 (stereo not given),-6.4%,14.2%,-1.3,7.94µM*,1.0%
O=[N+]([O-])c1ccc(C[n+]2ccc(Cc3ccccc3)cc2)cc1,nt,nt,nt,25.1µM*,3.9%
CC(C)NC(=O)NC(=O)COC(=O)c1ccccc1O,nt,5.2%[46 µM],nt,7.3%,3.1%
CCOc1ccccc1CNC(=O)c1ccc2nc(CCc3ccccc3)oc2c1,nt,-5.3%[46 µM],nt,nt,nt
O=C(NC1CCCC1)c1cnc2n(c1=O)CCS2,35.5µM*,6.9%,-25.9,?,-2.1%
COc1ccc(C)c2sc(=NC(=O)c3ccccc3)n(C)c12,?,-15.3%,-9.4,?,12.6µM*
